From the supplement of paper PMC12582362
Structures can show the parent of a compound that is named as a salt. The whole screen tested about 1,500 compounds, of which about 30 (2%) showed activity. Shown is part of a subset that was picked to be rich in actives. Values without a mark were called inactive.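 Rule for the calls: active = robust z-score below -2; a few such results were not called.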

system: optoTopBP1 Flp-In 293 T-REx (HEK293) cells; experiment: light-induced TopBP1 condensate (nuclear foci) count, plate-normalised robust z-score vs non-control wells; higher = more TopBP1 condensates (negative = condensation inhibitor), active = hit call of the paper; settings: 10 µM; incubation time 2 h

Question: How did the “light-induced TopBP1 condensate (z-score)” value turn out when `COc1cc(NS(=O)(=O)c2ccc(N)cc2)nc(OC)n1` [Sulfadimethoxine] was run?
Answer: The value was 0.224.

Question: With `CN(C)c1ccc2nc3ccc(=[N+](C)C)cc-3sc2c1` [Methylene blue] as the compound, how does the “light-induced TopBP1 condensate (z-score)” value read?
Answer: The value was -8.05 (active).

Question: For `CCOC(=O)c1c(N)sc2c1CCN(Cc1ccccc1)C2` [Tinoridine hydrochloride], which “light-induced TopBP1 condensate (z-score)” value is on record?
Answer: The value was 0.308.

Question: Which “light-induced TopBP1 condensate (z-score)” value does the source give for `CC(C)NCC(O)COc1cccc2[nH]c3ccccc3c12` (stereo not drawn) [Carazolol] here?
Answer: Its value is -1.07.

Question: How did the “light-induced TopBP1 condensate (z-score)” value turn out when `O=C1CN2Cc3c(ccc(Cl)c3Cl)N=C2N1` [Anagrelide] was run?
Answer: The value was -0.566.

Question: How did the “light-induced TopBP1 condensate (z-score)” value turn out when `Oc1c(I)cc(Cl)c2cccnc12` [Clioquinol] was run?
Answer: The value was -0.446.

Question: How did the “light-induced TopBP1 condensate (z-score)” value turn out when `N=c1ccn2c(n1)O[C@H]1[C@H](O)[C@@H](CO)O[C@H]12` [Ancitabine hydrochloride] was run?
Answer: The value was -2.02 (active).

Question: `CC(C)CN(C[C@@H](O)[C@H](Cc1ccccc1)NC(=O)O[C@H]1CCOC1)S(=O)(=O)c1ccc(N)cc1` [Amprenavir] was tested. Which “light-induced TopBP1 condensate (z-score)” value did it give?
Answer: Its value is 1.18.

Question: How did the “light-induced TopBP1 condensate (z-score)” value turn out when `CC(C)[C@H](N)C(=O)OCC(CO)OCn1cnc2c(=O)nc(N)[nH]c21` (stereo partly drawn) [Valganciclovir hydrochloride] was run?
Answer: Its value is 0.111.

Question: With `C[C@H]1[C@H](OC(=O)CCC(=O)O)O[C@@H]2O[C@@]3(C)CC[C@H]4[C@H](C)CC[C@@H]1[C@@]24OO3` [Artesunate] as the compound, how does the “light-induced TopBP1 condensate (z-score)” value read?
Answer: The value was -0.0235.

Question: With `CCOc1ccc2c(c1)C(C)=CC(C)(C)N2` [Ethoxyquin] as the compound, how does the “light-induced TopBP1 condensate (z-score)” value read?
Answer: Its value is 0.549.

Question: Which “light-induced TopBP1 condensate (z-score)” value does the source give for `C[C@H](NCc1ccc(OCc2cccc(F)c2)cc1)C(N)=O` [Safinamide] here?
Answer: Its value is -0.127.

Question: With `COc1cc([S+](C)[O-])ccc1-c1nc2cccnc2[nH]1` (stereo not drawn) [Sulmazole] as the compound, how does the “light-induced TopBP1 condensate (z-score)” value read?
Answer: Its value is 1.19.

Question: With `CC(=O)O[C@H]1C[C@@H]2CC[C@@H]3[C@H](CC[C@@]4(C)[C@H]3C[C@H]([N+]3(C)CCCCC3)[C@@H]4OC(C)=O)[C@@]2(C)C[C@@H]1N1CCCCC1` [Vecuronium bromide] as the compound, how does the “light-induced TopBP1 condensate (z-score)” value read?
Answer: The value was 0.392.

Question: For `CC/C=C(\C(=O)N[C@@H]1C(=O)N2C(C(=O)OCOC(=O)C(C)(C)C)=C(COC(N)=O)CS[C@H]12)c1csc(N)n1` [Cefcapene pivoxil hydrochloride], which “light-induced TopBP1 condensate (z-score)” value is on record?
Answer: Its value is -0.782.

Question: Which “light-induced TopBP1 condensate (z-score)” value does the source give for `Cc1cccc(C)c1OCC(=O)N[C@@H](Cc1ccccc1)[C@@H](O)C[C@H](Cc1ccccc1)NC(=O)[C@H](C(C)C)N1CCCNC1=O` [Lopinavir] here?
Answer: The value was 0.599.

Question: How did the “light-induced TopBP1 condensate (z-score)” value turn out when `CC(C)c1nc(CN(C)C(=O)N[C@H](C(=O)N[C@@H](Cc2ccccc2)C[C@H](O)[C@H](Cc2ccccc2)NC(=O)OCc2cncs2)C(C)C)cs1` [Ritonavir] was run?
Answer: Its value is -1.47.

Question: With `CCCCCOC(=O)Nc1nc(=O)n([C@@H]2O[C@H](C)[C@@H](O)[C@H]2O)cc1F` [Capecitabine] as the compound, how does the “light-induced TopBP1 condensate (z-score)” value read?
Answer: The value was 0.43.

Question: With `OCCN1CCN(CCCN2c3ccccc3C=Cc3ccccc32)CC1` [Opipramol dihydrochloride] as the compound, how does the “light-induced TopBP1 condensate (z-score)” value read?
Answer: The value was -0.102.

Question: Which “light-induced TopBP1 condensate (z-score)” value does the source give for `CC(=O)Oc1cccc2c1C(=O)c1c(OC(C)=O)cc(C(=O)O)cc1C2=O` [Diacerein] here?
Answer: Its value is -1.09.

Question: How did the “light-induced TopBP1 condensate (z-score)” value turn out when `CC(=O)[C@@]1(O)CC[C@H]2[C@@H]3C[C@H](C)C4=CC(=O)C=C[C@]4(C)[C@@]3(F)[C@@H](O)C[C@@]21C` [Fluorometholone] was run?
Answer: Its value is -0.232.

Question: Which “light-induced TopBP1 condensate (z-score)” value does the source give for `COC(=O)Nc1nc2cc(C(=O)c3cccs3)ccc2[nH]1` [Nocodazole] here?
Answer: The value was -1.07.

Question: How did the “light-induced TopBP1 condensate (z-score)” value turn out when `C#C[C@]1(O)CC[C@H]2[C@@H]3CCC4=CCCC[C@@H]4[C@H]3CC[C@@]21C` [Lynestrenol] was run?
Answer: Its value is 1.39.

Question: How did the “light-induced TopBP1 condensate (z-score)” value turn out when `CN(C)C(=N)NC(=N)N` [Metformin hydrochloride] was run?
Answer: Its value is -0.726.

Question: With `CO[C@H]1/C=C/O[C@@]2(C)Oc3c(C)c(O)c4c(c3C2=O)C2=NC3(CCN(CC(C)C)CC3)NC2=C(NC(=O)/C(C)=C\C=C\[C@H](C)[C@H](O)[C@@H](C)[C@@H](O)[C@@H](C)[C@H](OC(C)=O)[C@@H]1C)C4=O` [Rifabutin] as the compound, how does the “light-induced TopBP1 condensate (z-score)” value read?
Answer: Its value is -0.0256.

Question: For `Cc1ncc([N+](=O)[O-])n1CC(C)O` (stereo not drawn) [Secnidazole], which “light-induced TopBP1 condensate (z-score)” value is on record?
Answer: The value was 0.994.

Question: How did the “light-induced TopBP1 condensate (z-score)” value turn out when `O=C(Cn1c(=O)sc2ccc(Cl)cc21)N1CCN(CCO)CC1` [Tiaramide Hydrochloride] was run?
Answer: The value was 0.609.

Question: Which “light-induced TopBP1 condensate (z-score)” value does the source give for `Cc1onc(-c2ccccc2)c1-c1ccc(S(N)(=O)=O)cc1` [Valdecoxib] here?
Answer: Its value is -1.03.

Question: With `O=c1oc2cc(O)ccc2s1` [Tioxolone] as the compound, how does the “light-induced TopBP1 condensate (z-score)” value read?
Answer: Its value is 0.00597.

Question: For `CC(=O)[C@@]12O[C@](C)(c3ccccc3)O[C@@H]1C[C@H]1[C@@H]3CCC4=CC(=O)CC[C@]4(C)[C@H]3CC[C@@]12C` [Algestone acetophenide], which “light-induced TopBP1 condensate (z-score)” value is on record?
Answer: The value was -1.65.

Question: For `O=P(O)(O)C(O)(Cc1cccnc1)P(=O)(O)O` [Risedronic acid monohydrate], which “light-induced TopBP1 condensate (z-score)” value is on record?
Answer: The value was -0.826.

Question: How did the “light-induced TopBP1 condensate (z-score)” value turn out when `N#C/C(=C1/SCC(c2ccccc2Cl)S1)n1ccnc1` (stereo not drawn) [Lanoconazole] was run?
Answer: Its value is 0.321.

Question: `CC(C)(CO)[C@@H](O)C(=O)NCCCC(=O)O` [Hopantenate calcium] was tested. Which “light-induced TopBP1 condensate (z-score)” value did it give?
Answer: Its value is 0.00401.

Question: With `COCCCOc1ccnc(C[S+]([O-])c2nc3ccccc3[nH]2)c1C` (stereo not drawn) [Rabeprazole Sodium salt] as the compound, how does the “light-induced TopBP1 condensate (z-score)” value read?
Answer: Its value is -0.658.

Question: For `O=C(Cn1cnnn1)N[C@@H]1C(=O)N2C(C(=O)O)=C(CSc3nncs3)CS[C@H]12` [Ceftezole], which “light-induced TopBP1 condensate (z-score)” value is on record?
Answer: The value was -0.707.

Question: For `O=C1c2cccc(O)c2C(=O)c2c(O)cccc21` [1,8-Dihydroxyanthraquinone], which “light-induced TopBP1 condensate (z-score)” value is on record?
Answer: The value was -2.97 (active).

Question: With `COc1ccc(C2C(=O)c3ccccc3C2=O)cc1` [Anisindione] as the compound, how does the “light-induced TopBP1 condensate (z-score)” value read?
Answer: Its value is 0.789.

Question: For `CSc1nc2cc(Cl)c(Oc3cccc(Cl)c3Cl)cc2[nH]1` [Triclabendazole], which “light-induced TopBP1 condensate (z-score)” value is on record?
Answer: The value was -2.43 (active).

Question: With `CC(C)=CCC1C(=O)N(c2ccccc2)N(c2ccccc2)C1=O` [Feprazone] as the compound, how does the “light-induced TopBP1 condensate (z-score)” value read?
Answer: Its value is 1.11.

Question: With `CC(C)=C/C(C)=N/Nc1nncc2ccccc12` [Budralazine] as the compound, how does the “light-induced TopBP1 condensate (z-score)” value read?
Answer: Its value is -0.574.

Question: How did the “light-induced TopBP1 condensate (z-score)” value turn out when `O=C(c1cc(O)c(O)c(O)c1)c1ccc(O)c(O)c1O` [Exifone] was run?
Answer: Its value is 0.683.

Question: With `C[C@@H](CN1CC(=O)NC(=O)C1)N1CC(=O)NC(=O)C1` [Dexrazoxane hydrochloride] as the compound, how does the “light-induced TopBP1 condensate (z-score)” value read?
Answer: Its value is -0.035.

Question: For `COc1ccc(C(=O)c2ccc(C)cc2)c(O)c1` [Mexenone], which “light-induced TopBP1 condensate (z-score)” value is on record?
Answer: Its value is 0.105.
